Some test systems named below: NCI-H23 lung; NCI-H226 lung; NCI-H322M lung; HOP-62 NSCLC; NCI-H460 lung; HOP-92 NSCLC; NCI-H522 lung; A549/ATCC NSCLC; 786-0 renal; COLO 205 colon; DU-145 prostate; K-562 leukemia; MALME-3M melanoma; MDA-MB-231 breast; RXF 393 renal; SF-268 CNS; SF-295 CNS; SF-539 CNS; UACC-257 melanoma; M14 melanoma.
Test in all cases: NCI-60 one-dose screen, 48 h (100 = growth as untreated, 0 = no growth, -100 = all killed)
Settings in all cases: 10 µM unless noted

Compounds without any hit were thinned out: in the full panel of roughly 83,000, 20% have a hit.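 48-hour exposure, single concentration, 96-well plates; percent growth endpoint where 0 means no net growth. Active: below 10.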 A number with no mark means an inactive call. Activity calls are given as the source filed them.

Turning to `Cc1ccc2[nH]c(-c3ccc(S(C)(=O)=O)cc3)c(/C=N/N=C(N)N)c2c1`, the growth with NCI-H23 lung is 76.4%; in the assay with NCI-H226 lung, 76.6%; with NCI-H322M lung, 79%; in the assay with HOP-62 NSCLC, 58.3%; in the assay on NCI-H460 lung it was 37.9%; in the assay on HOP-92 NSCLC it was 59.9%. Also, the growth was -7.31% (active) in the assay on NCI-H522 lung; 46.2% in the assay with A549/ATCC NSCLC; 44.9% with 786-0 renal; 49% in the assay with COLO 205 colon; 48% with DU-145 prostate; 26.3% in the assay with K-562 leukemia. Further, the growth in the assay with MALME-3M melanoma is 52.4%; with MDA-MB-231 breast, 67.6%; in the assay on RXF 393 renal it was 66.8%; in the assay on SF-268 CNS, 62.1%; in the assay on SF-295 CNS, 43.2%; with SF-539 CNS it was 59.5%. For the same molecule, the figures for the growth in the assay on UACC-257 melanoma and in the assay with M14 melanoma were 43.1% and 32.5%, respectively.

Take `CCN(CC)CCNC(=O)c1ccc(-c2nc3ccc4[nH]ncc4c3c3c2CCCC3)cc1`: the growth in the assay with NCI-H23 lung was 65.3%; in the assay on NCI-H226 lung it was 64.7%; with NCI-H322M lung, 55.8%; in the assay on HOP-62 NSCLC, 57.3%; in the assay with NCI-H460 lung, 60.5%; in the assay on HOP-92 NSCLC, 73%. The growth was 50.6% with NCI-H522 lung; 56.1% in the assay on A549/ATCC NSCLC; 50.6% in the assay on 786-0 renal; 63.6% in the assay with COLO 205 colon; 53.5% with DU-145 prostate; 30% with K-562 leukemia. For the same molecule, the growth in the assay on MALME-3M melanoma is 79.1%; in the assay with MDA-MB-231 breast it was 59.6%; in the assay on RXF 393 renal, 36.4%; in the assay on SF-268 CNS, 58.6%; in the assay with SF-295 CNS it was 80.2%; in the assay with SF-539 CNS, 61.2%. Besides, the growth in the assay on UACC-257 melanoma is 96.7%; in the assay on M14 melanoma, 52.9%.

Take `COC(c1ccc2ccccc2c1)C(C)C(F)F` (stereo not given): the growth in the assay on NCI-H23 lung was 95.7%; with NCI-H226 lung it was 100%; in the assay with NCI-H322M lung, 99.6%; with HOP-62 NSCLC, 86.7%; in the assay with NCI-H460 lung it was 111%; with HOP-92 NSCLC, 107%. Also, the growth with NCI-H522 lung was 86.9%; in the assay on A549/ATCC NSCLC, 96.8%; in the assay with 786-0 renal, 90.5%; in the assay with COLO 205 colon, 112%; with DU-145 prostate it was 110%; with K-562 leukemia, 97.1%. Moreover, the growth in the assay on MALME-3M melanoma was 99.5%; in the assay on MDA-MB-231 breast, 111%; in the assay with RXF 393 renal, 106%; in the assay with SF-268 CNS, 100%; with SF-295 CNS it was 97.1%; in the assay on SF-539 CNS it was 95.2%. Further, the growth in the assay on UACC-257 melanoma is 91.3%; in the assay with M14 melanoma it was 99.1%.

With `CCN(CC)c1ccc(/C=N\NC(=O)c2cccc(Nc3ccnc(C(F)(F)F)c3)c2)c(O)c1`, the growth with NCI-H23 lung is 39.5%; with NCI-H226 lung, -3.12% (active); with NCI-H322M lung it was 33%; with HOP-62 NSCLC, 29.5%; in the assay with NCI-H460 lung, 1.17% (active); in the assay on HOP-92 NSCLC, 20.6%. Further, the growth in the assay on NCI-H522 lung was 41.5%; in the assay with A549/ATCC NSCLC, 31.3%; in the assay on 786-0 renal, 5.84% (active); in the assay on COLO 205 colon it was -0.627% (active); in the assay with DU-145 prostate it was 23.1%; with K-562 leukemia, 92.3%. Moreover, the growth with MALME-3M melanoma is 24.4%; with MDA-MB-231 breast, 13.6%; in the assay on RXF 393 renal, -1.92% (active); in the assay on SF-268 CNS it was 10.3%; in the assay with SF-295 CNS, 16.8%; in the assay on SF-539 CNS, -38.9% (active). Further, the figures for the growth with UACC-257 melanoma and in the assay with M14 melanoma were 27.3% and 21.2%, respectively.

For `O=C(O)CCCc1cnc2c3sccc3nc(SCc3c(Cl)cccc3Cl)n12`, the growth with NCI-H23 lung is 62.2%; in the assay on NCI-H226 lung, 83.1%; in the assay on NCI-H322M lung, 55.3%; in the assay on HOP-62 NSCLC it was 33.9%; with NCI-H460 lung it was 22.2%; in the assay with HOP-92 NSCLC, 58.7%. Besides, the growth in the assay on NCI-H522 lung was -12.5% (active); with A549/ATCC NSCLC, 59.5%; with 786-0 renal, 38.5%; in the assay with COLO 205 colon it was 28.3%; in the assay on DU-145 prostate, 59.3%; in the assay on K-562 leukemia, 20.7%. The growth is 59.2% in the assay with MALME-3M melanoma; 69.6% with MDA-MB-231 breast; 54.6% in the assay on RXF 393 renal; 50.3% in the assay on SF-268 CNS; 27.2% in the assay on SF-295 CNS; 41% in the assay on SF-539 CNS. For the same molecule, the figures for the growth with UACC-257 melanoma and in the assay on M14 melanoma were 53% and 33%, respectively.

On to `O=C1CCC(C(=O)NN(c2ccccc2)c2ccccc2)N1` (stereo not given), for which the growth was 108% in the assay with NCI-H23 lung; 96.3% in the assay on NCI-H226 lung; 107% in the assay on NCI-H322M lung; 101% in the assay with HOP-62 NSCLC; 101% in the assay with NCI-H460 lung; 69.6% in the assay with HOP-92 NSCLC. Besides, the growth in the assay with NCI-H522 lung is 96.5%; in the assay with A549/ATCC NSCLC, 103%; in the assay on 786-0 renal, 48.9%; in the assay with COLO 205 colon, 111%; in the assay on DU-145 prostate, 101%; with K-562 leukemia, 12.2%. The growth was 104% with MALME-3M melanoma; 110% in the assay with MDA-MB-231 breast; 118% in the assay on RXF 393 renal; 83.2% in the assay with SF-268 CNS; 99% in the assay with SF-295 CNS; 94.6% in the assay on SF-539 CNS. Further, the growth is 102% in the assay with UACC-257 melanoma and 12% with M14 melanoma.

For the molecule `O=C1Nc2ccc(F)cc2/C1=C\c1nc(-c2ccccc2F)n2ccccc12`, the growth with NCI-H23 lung is 75.9%; in the assay with NCI-H226 lung, 104%; with NCI-H322M lung it was 91.7%; in the assay with HOP-62 NSCLC it was 94.4%; in the assay with NCI-H460 lung, 50.5%; in the assay with HOP-92 NSCLC it was 79.8%. Also, the growth in the assay on NCI-H522 lung was 52.1%; in the assay with A549/ATCC NSCLC it was 86.1%; in the assay on 786-0 renal, 105%; with COLO 205 colon it was 93%; with DU-145 prostate, -7.63% (active); in the assay on K-562 leukemia, 102%. The growth with MALME-3M melanoma was 83.3%; in the assay with MDA-MB-231 breast, 98.5%; in the assay with RXF 393 renal, 84.5%; in the assay with SF-268 CNS it was 85.1%; in the assay with SF-295 CNS, 104%; in the assay with SF-539 CNS it was 64.7%. The growth was 96.2% in the assay on UACC-257 melanoma and 97% in the assay on M14 melanoma.

Regarding `CC(CN)[C@@H]1CC[C@]2(CO)CC[C@]3(C)[C@H](CC[C@@H]4[C@@]5(C)CCC(N)C(C)(C)[C@@H]5CC[C@]43C)[C@@H]12` (stereo not given in full), the growth was -29.1% (active) in the assay with NCI-H23 lung; 85.2% in the assay on NCI-H226 lung; 48.8% with NCI-H322M lung; -48.1% (active) in the assay on HOP-62 NSCLC; -80% (active) in the assay with NCI-H460 lung; 70.9% in the assay with HOP-92 NSCLC. Moreover, the growth in the assay on NCI-H522 lung was -50.4% (active); with A549/ATCC NSCLC, -89.3% (active); with 786-0 renal, -63.1% (active); in the assay on COLO 205 colon, 32.8%; in the assay on DU-145 prostate, -87.9% (active); with K-562 leukemia, -55.8% (active). For the same molecule, the growth with MALME-3M melanoma is 74.2%; in the assay with MDA-MB-231 breast it was -68.5% (active); with RXF 393 renal, 53.1%; with SF-268 CNS, -60.9% (active); in the assay with SF-295 CNS, 56.9%; with SF-539 CNS, 42.2%. Further, the figures for the growth with UACC-257 melanoma and in the assay on M14 melanoma were 78.1% and 11.8%, respectively.
